Screening results from PubChem.
Hits are enriched below; roughly 1.4% of the tested compounds scored in any of these assays.
MbtI inh: inhibitors of Mycobacterium tuberculosis siderophore enzyme MbtI; purified MbtI enzyme, fluorescence intensity read-out; P9WFX0; inhibition, % (test concentration not listed); hit rate 0.89% among 100,000; in the data active = inhibition mostly above about 56%, no sharp cut-off; inactive = mostly below about 77%
Target sequence (P9WFX0 whole entry, looked up): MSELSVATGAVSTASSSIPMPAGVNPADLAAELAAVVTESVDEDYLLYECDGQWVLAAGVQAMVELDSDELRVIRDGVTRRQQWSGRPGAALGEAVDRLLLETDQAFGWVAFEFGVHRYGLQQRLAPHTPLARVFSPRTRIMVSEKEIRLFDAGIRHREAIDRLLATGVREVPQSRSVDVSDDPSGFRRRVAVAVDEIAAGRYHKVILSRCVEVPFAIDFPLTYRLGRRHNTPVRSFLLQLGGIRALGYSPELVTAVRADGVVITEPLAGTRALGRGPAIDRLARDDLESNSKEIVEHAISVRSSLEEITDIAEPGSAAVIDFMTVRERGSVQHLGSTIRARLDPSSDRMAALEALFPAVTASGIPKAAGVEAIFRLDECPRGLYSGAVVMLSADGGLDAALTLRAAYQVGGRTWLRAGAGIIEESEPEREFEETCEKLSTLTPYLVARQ
PV pol inh: inhibitors of poliovirus RNA polymerase binding and polymerization | hit rate 0.66% among 150,000 | poliovirus polymerase elongation, fluorescence polarization; stronger effect = lower value | P03300 | % elongation, % (compound at 16.7 µg/mL); in the data active = % elongation below about 90%
Mtb MenB inh: blocks the Mycobacterium tuberculosis MenB enzyme. P9WNP5. MenB enzyme assay, absorbance read-out. inhibition, % (test concentration not listed). hit rate 0.43% among 100,000. AID 540299; in the data active = inhibition above about 21%, passing the limit was not always enough
Numbers without * were called inactive; / = no result given; ! = a repeat was not active.

SMILES | MbtI inh | PV pol inh | Mtb MenB inh
N#C/C(=C(/O)CSc1nc2ccccc2o1)c1nc2ccccc2[nH]1 | -3 | 111 | -2
S=c1cc(-c2ccccc2)ss1 | 94* | 88* | -9
CNc1nc2c(c(=O)[nH]c(=O)n2C)n1Cc1cccc2ccccc12 | -1 | 101 | 24
S=c1nc(-c2cccs2)cn[nH]1 | 74* | 101 | -33
O=C(O)C1(O)c2ccccc2NC(=S)N1Cc1ccccc1 (stereo not drawn) | 32 | 96 | 1
NC(N)=N/N=C/c1ccc(O)c(Cl)c1 | -5 | 102 | -22
Cc1cc(C)n(C(=O)c2ccoc2C)n1 | -1 | 100 | 36*
O=C(Cc1ccccc1)c1ccccc1C(=O)NCc1ccc(F)cc1 | / | 100 | -6
COC(=O)COc1c(C)cc(Br)cc1Br | / | 104 | 5
N/C(=N/O)c1ccccc1N | 26 | 102 | 42*
COC(=O)C1=C(C)N(c2ccc(OC)cc2)C(=O)/C1=C\c1ccccc1O | 7 | 101 | -57
S=C(NCCN1CCOCC1)Nc1ccccc1 | -1 | 106 | -14
Cc1nn(CC(=O)O)c(C)c1C | -10 | 103 | -15
O=C(Cc1ccccc1)N1CCN(S(=O)(=O)c2ccc(Br)cc2)CC1 | -1 | 103 | -2
O=C(CSc1ncc2c(n1)-c1cc(Cl)ccc1N(Cc1ccccc1)S2(=O)=O)NCc1ccccc1 | / | 111 | /
O=C(O)Cn1cc(C=C2C(=O)NC(=S)NC2=O)c2ccccc21 | 100* | 102 | -55
Cc1cnc(NC(=O)CCCSc2ccccc2)s1 | -11 | / | -11
CCCNc1ncccc1C(N)=O | 89 | 101 | 35*
O=C(Nc1ccccc1-c1ccccc1)C1CCCO1 (stereo not drawn) | -4 | 100 | 1
O=c1c(=NNc2ccccc2)c(=O)c2ccccc12 | 16 | 98 | -348
O=C(Oc1ccc(Br)cc1F)C1CC(=O)N(c2ccc3c(c2)OCCO3)C1 (stereo not drawn) | 2 | 87* | -33
C=CCn1c(C)cc(C(=O)CSc2nnc(-c3ccccc3)n2CC)c1C | -42 | 106 | -15
CCn1c(=O)c(C2=NS(=O)(=O)c3ccccc3N2)c(O)c2ccccc21 | -7 | 103 | -13
O=C1C=CC(=NS(=O)(=O)c2ccc(C(=O)O)cc2)C=C1 | 91* | 99 | 13
O=C(Sc1nnnn1-c1ccccc1)c1ccccc1Br | 25 | 101 | -65
SMILES | MbtI inh | PV pol inh | Mtb MenB inh
COc1ccc2[nH]cc(C(=O)CSc3nnc(-c4ccoc4)c(-c4ccoc4)n3)c2c1 | 75* | 102 | -62
COc1cccc(N2CCN(C(=O)CCCn3sc4ccccc4c3=O)CC2)c1 | 97* | 99 | -40
FC(F)(F)c1cc(-c2cccs2)n[nH]1 | -8 | 104 | 1
Cc1nc(SC(C)C(=O)NCc2ccc3c(c2)OCO3)c2cnn(-c3ccccc3)c2n1 (stereo not drawn) | 5 | 101 | -13
O=C1OC(c2nn3c(-c4ccco4)nnc3s2)Cc2ccccc21 (stereo not drawn) | 51 | 103 | -18
Cc1cccc(S(=O)(=O)NCc2cccc(C(F)(F)F)c2)c1 | -6 | 103 | -14
Fc1ccc(/C=N/c2nnc3nc[nH]n23)cc1 | / | 88* | -4
N#C/C(=C(/O)CSc1n[nH]c(=O)[nH]c1=O)c1nc2ccccc2[nH]1 | 77* | 105 | 1
Cn1ccc(NC(=O)C(c2ccccc2)c2ccccc2)n1 | 5 | 101 | -8
O=C(c1nc(-c2cccnc2)no1)N1CCOCC1 | -14 | 105 | -5
Cc1cc(C)c(Nc2nn3c(=O)c4cc5c(cc4nc3s2)OCO5)c(C)c1 | / | 87* | /
O=C1NC(=Nc2ccccc2)S/C1=C\c1ccc(C(=O)O)cc1 | 16 | 99 | -7
CC(C)Cn1c(CC(C)(C)C)nc2ccccc21 | -6 | 100 | -25
Nn1c(COc2ccccc2)n[nH]c1=S | 95* | 80* | -71
CC1=C(C(=O)Nc2ccccc2)C(c2ccco2)C(C#N)=C(SCC(=O)Nc2ccccc2)N1 (stereo not drawn) | 17 | 102 | 39*
COc1ccc(-n2c(O)c(C=NC(C)(C)C)c3ccccc3c2=O)cc1 | -17 | 104 | /
C1CCN(c2nc(N3CCCC3)nc(N3CCNCC3)n2)C1 | -22 | 100 | 33*
Cc1snnc1C(=O)Oc1ccccc1-c1nnco1 | -61 | 78* | 10
CC(=O)Nc1ccc(Cl)cc1C(F)(F)F | -9 | 99 | 0
CC(Sc1nnnn1Cc1cccs1)C(=O)Nc1ccc2c(c1)OCCO2 (stereo not drawn) | -2 | 103 | -17
O=C(CSc1ccc2c(c1)OCCO2)Nc1ccccc1 | 0 | 99 | -9
Nc1nnnn1/N=C1/C(=O)Nc2ccc(Br)cc21 | / | 72* | -60
O=C(/C=c1\[nH]c(=O)/c(=C\c2ccsc2)s1)c1ccco1 | 98* | 143 | -195
CCOCCCNc1nc2ccccc2n2c(CC)nnc12 | / | 105 | /
CC1CN(CC(O)COCc2ccc(Cl)cc2)CCN1CC(O)COCc1ccc(Cl)cc1 (stereo not drawn) | -19 | 107 | -3
Cc1ccc2sc(C(=O)O)cc2c1 | 3 | 111 | -11
